Screening data from PubChem BioAssay.
HepG2 viability: HepG2 cytotoxicity, counter-screen for TGF-b inhibitors; HepG2 CAGA-GFP viability, ATP luminescence, 18 h; Potency, µM (doses to about 46.1 µM), for inactives: top-dose activity change, negative = cytotoxicity, most hits filed as cytotoxic; actives 0.76% (n = 410,000); AID 588856
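HepG2 CAGA-GFP cells (1000/well, DMEM with 1% FBS) received compound, then TGF-beta at 500 pg/mL final, and were incubated 18 hours at 37 degrees C. Viability was read by CellTiter-Glo luminescence. Media-only wells were set as complete cell-killing and DMSO as no toxicity.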
ATXN2 expr inh: inhibitors of ATXN2 expression; HEK-293 ATXN2-luciferase reporter, luminescence, 24 h; actives 0.72% (n = 360,000); Potency, µM (highest dose often 57 µM), inactives show top-dose activity change, negative = inhibition, actives largely listed as inhibitors; further: on the % scale 0 is the no-effect control and ±100 the full control effect; nearly all actives have a fitted effect of over 55% in size
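qHTS (up to 57 uM final) was run with 24 h compound exposure of reporter cells at 37 °C. Each well was multiplexed: SteadyGlo luminescence measured ATXN2-luciferase expression after a fluorogenic Gly-Phe-AFC viability readout (25 uM final).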
TGFb inhibitor: TGF-b pathway inhibition; HepG2 CAGA-GFP TGF-b/SMAD3 reporter, GFP fluorescence, 18 h; TGF-beta stimulated, 500 pg/mL final; Potency, µM (series often up to 46.1 µM), for the others: at the top dose activity, negative = inhibition, usual class: inhibitors; actives 1.2% (n = 410,000); further: on the % scale 0 is the no-effect control and ±100 the full control effect; nearly all actives have a fitted effect of over 65% in size
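Using HEPG2 CAGA-GFP reporter cells at 1000 cells/well, we pinned test compounds, stimulated with recombinant TGF-beta (500 pg/mL final) and measured total well GFP after 18 h.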
ATXN viability: viability counter-screen for ATXN expression inhibitors. Potency, µM (titrated, usually from 56.7 µM), actives largely listed as cytotoxic. actives 0.49% (n = 400,000). S2 cells (HEK-293 line with an ATXN2-luciferase reporter) viability, CellTiter-Fluor protease fluorescence, 24 h; further: nearly all actives have a fitted effect of over 40% in size
ALOX12 inh: inhibitors of human 12S-lipoxygenase ALOX12; AID 1671190; P18054; purified 12hLO, xylenol orange hydroperoxide absorbance; Potency, µM (doses to about 108 µM), for the others: top-dose activity change, negative = inhibition, hits mostly inhibitors; actives 1.1% (n = 580,000); further: on the % scale 0 is the no-effect control and ±100 the full control effect
Target sequence (P18054 whole entry, looked up): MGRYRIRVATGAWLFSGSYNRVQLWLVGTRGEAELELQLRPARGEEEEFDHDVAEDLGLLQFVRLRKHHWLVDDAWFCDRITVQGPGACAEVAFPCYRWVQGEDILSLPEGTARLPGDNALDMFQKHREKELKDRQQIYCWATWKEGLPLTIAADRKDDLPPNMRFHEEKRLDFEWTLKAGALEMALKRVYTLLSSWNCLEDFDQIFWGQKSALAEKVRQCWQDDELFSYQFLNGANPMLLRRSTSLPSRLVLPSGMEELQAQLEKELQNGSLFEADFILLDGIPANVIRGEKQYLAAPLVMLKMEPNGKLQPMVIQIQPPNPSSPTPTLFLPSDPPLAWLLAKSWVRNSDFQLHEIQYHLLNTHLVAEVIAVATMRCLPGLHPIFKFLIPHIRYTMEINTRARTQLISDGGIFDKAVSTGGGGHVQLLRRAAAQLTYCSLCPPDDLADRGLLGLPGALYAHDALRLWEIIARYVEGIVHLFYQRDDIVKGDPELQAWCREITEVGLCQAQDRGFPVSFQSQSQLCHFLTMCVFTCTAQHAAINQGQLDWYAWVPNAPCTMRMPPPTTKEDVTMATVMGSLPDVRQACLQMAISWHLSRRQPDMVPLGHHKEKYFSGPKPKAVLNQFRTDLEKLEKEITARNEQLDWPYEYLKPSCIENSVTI
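Hydroperoxide product was detected by ferrous iron/xylenol orange as the 573 to 405 nm absorbance ratio. Arachidonic acid at 40 uM (final) was turned over for 30 min at room temperature by 150 nM human 12hLO, pH 7.0 Hepes buffer, after 15 min compound preincubation.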
The depositor's hits bear a star; ! = not active in a repeat; [ ] = dose if it differs, or a comment. Rows were chosen to be rich in hits. Some 2.7% of all compounds tested hit in one or more screens of this group. The call rests on the fitted dose curve; in most records, active means well fitted curve in the direction sought with a large enough effect; inconclusive means small, poorly fitted or top-dose-only effect, or another doubt; inactive means no such curve, though single readings can be large; an effect the other way counts as inactive or inconclusive. Potency means the concentration at half of the fitted maximal effect.

For CCCCNC(=O)c1nc2cc(C)c(C)cc2nc1-c1cccc(Br)c1 the results were ALOX12 inh -1%.
`CCc1cccc(OCCCCN(CC)CC)c1` gave HepG2 viability 4%, ATXN2 expr inh -18%, TGFb inhibitor -5%, ATXN viability inactive and ALOX12 inh 1.1µM*.
COc1ccc(CCNC(=O)c2coc(=O)c(Br)c2)cc1 was read as HepG2 viability 13µM*, ATXN2 expr inh inconclusive, TGFb inhibitor 18µM* and ALOX12 inh 0%.
For Cc1ccc(NCc2ccc(O)c3ncccc23)cc1 the results were HepG2 viability -11%, ATXN2 expr inh 9%, TGFb inhibitor -2%, ATXN viability inactive and ALOX12 inh 4µM*.
Screening CC(C)N1CC2CCC(C1)N2Cc1ccc(-c2ccccc2)cc1 returned ALOX12 inh 1%[6.33 µM].
`Cc1ccc(C(=O)NC(=S)NNC(=O)c2ccccc2[N+](=O)[O-])cc1` gave HepG2 viability -2%, ATXN2 expr inh -17%, TGFb inhibitor 6%, ATXN viability inactive and ALOX12 inh 32µM*.
`OC(c1ccccc1)(c1nc(-c2ccc(Cl)cc2)cs1)C(F)(F)F` (centres undefined) gave HepG2 viability 16µM*, ATXN2 expr inh -2%, TGFb inhibitor inconclusive, ATXN viability inconclusive and ALOX12 inh inconclusive.
Nc1nc2c(s1)C(c1ccc(F)cc1F)CC(=O)N2 (centres undefined) was read as ALOX12 inh 13µM*.
COc1ccc(/C=C/C(=O)NC(=S)NNC(=O)c2cnccn2)cc1 was read as HepG2 viability 8%, ATXN2 expr inh 14µM*, TGFb inhibitor -6%, ATXN viability inconclusive and ALOX12 inh 5%.
For O=C(Cn1ncc2ccccc2c1=O)NC1CCCCC1 the results were ALOX12 inh -22%.
Screening CCNC(=O)c1c(NC(=O)c2nc(SCC)ncc2Cl)sc2c1CCCC2 returned HepG2 viability 11% and TGFb inhibitor 10%.
`CCOC(=O)C1CCN(Cc2cc(=O)oc3ccc(C)cc23)CC1` gave ALOX12 inh 6%.
Screening Clc1ccc(-n2ncc3c(NCc4ccco4)ncnc32)cc1 returned HepG2 viability -28%, TGFb inhibitor 1% and ALOX12 inh inconclusive.
`Cc1ccc(C)c([S+](=O)([O-])c2nnn3c2nc(NC2CCCC2)c2ccccc23)c1` gave ALOX12 inh 2%[6.33 µM].
`COc1cc(NS(=O)(=O)c2cc(Br)cc3c2N(C(=O)C2CC2)CC3)cc(OC)c1` gave HepG2 viability -23%, TGFb inhibitor 2.2µM* and ALOX12 inh -14%.
For O=C(CCl)N(c1ccccc1)c1ccccc1 the results were HepG2 viability 11µM*, ATXN2 expr inh inconclusive, TGFb inhibitor inconclusive and ALOX12 inh -10%.
Cc1oc(-c2ccc(Cl)cc2)nc1CS(=O)CC(=O)N1CCN(c2cccc(C(F)(F)F)c2)CC1 (centres undefined) was read as HepG2 viability 20µM*, TGFb inhibitor 8.9µM* and ALOX12 inh -30%.
For CC1=C(C)/C(=N\OS(=O)(=O)c2ccc(C)cc2)C=CC1=O the results were HepG2 viability 4µM*, ATXN2 expr inh inconclusive, TGFb inhibitor 2.8µM*, ATXN viability 8.9µM* and ALOX12 inh inconclusive.
